Potency data for 45 compounds are collected here from PubChem BioAssay (NCATS).

Molecules are shown by their SMILES. Records with an inconclusive call do not appear. A call without a number means that no potency is given here. Active and inactive are the calls of the source. The call rests on the fitted dose curve; in most records, active means well fitted inhibition curve with a large enough effect; inconclusive means small, poorly fitted or top-dose-only effect; inactive means flat fitted curve, though single readings scatter. Where a SMILES comes first, the peptide text is derived from it.

Assay [1] relates to Zika virus NS2B-NS3 protease. Description: Primary screen GU AMC qHTS for Zika virus inhibitors (AID 1347154). Further: nearly all actives have a fitted effect of over 70% in size. To be noted: Zika NS2B-NS3 unlinked protease, AMC fluorogenic substrate; series mostly up to 54.1 µM. Summed up: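 Unlinked Zika NS2B hydrophilic domain/NS3 protease domain noncovalent complex (25 nM final) in 10 mM Tris-HCl pH 8.0, 0.01% Tween 20, with AMC peptide substrate. Fluorescence (ex 340, em 450 nm) change over 15 min, room temperature; percent inhibition fitted to 4-parameter Hill equation.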
For orientation: In qHTS, concentration-response curves come from the screen itself.

Assay [2] can be described thus: qHTS to identify inhibitors of the type 1 interferon - major histocompatibility complex class I in skeletal muscle: primary screen against the NCATS Pharmaceutical Collection (AID 1347407). To be noted: human skeletal muscle cells, IFN-b-induced MHC-I HiBiT luminescence, 24 h; series mostly up to 45.9 µM. In outline: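 Luminescence from HiBiT-tagged endogenous HLA-B*08:01 served as the read-out of IFN-beta-induced MHC class I in CRISPR-engineered C25cl48 myoblasts. Cells received 4 ng/ml IFN-beta plus compound (high final 46 uM, […]) for 24 h.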

As for `CC(=O)N[C@@H](CO)C(=O)N[C@@H](CC(=O)O)C(=O)N[C@@H](CCCCN)C(=O)N1CCC[C@H]1C(=O)O` (Ac-SDKP-OH), the Potency entry in assay [1] and in assay [2] was “inactive” each time.

Consider `C/C(=C1\CCOC(=O)S1)N(C=O)Cc1cnc(C)nc1N`, for which the Potency entry in assay [1] and in assay [2] was “inactive” in each case.

For `CCN1CCN(C(=O)N[C@@H](C(=O)N[C@@H]2C(=O)N3[C@@H]2SC(C)(C)[C@H]3C(=O)O)c2ccccc2)C(=O)C1=O`, the Potency result in assay [1] and in assay [2] was “inactive” each time.

In the case of `CC(C)C(C)(C)C(C)(C)C(C)(C)S`, the Potency entry in assay [1] and in assay [2] was “inactive” throughout.

In the case of `Cc1ncc(CO)c(CO)c1O`, the Potency result in assay [1] and in assay [2] was “inactive” in each case.

As to `CN1C(CSCC(F)(F)F)Nc2cc(Cl)c(S(N)(=O)=O)cc2S1(=O)=O` (stereo not given), the Potency result in assay [1] and in assay [2] was “inactive” throughout.

`CN1N=C(C(N)=O)CCC1=O`: the Potency result in assay [1] and in assay [2] was “inactive” throughout.

With `Cc1nc2n(c(=O)c1CCN1CCC(C(=O)c3ccc(F)cc3)CC1)CCS2`, the Potency result in assay [1] and in assay [2] was “inactive” in each case.

`CCN(CC)CCN`: the Potency entry in assay [1] and in assay [2] was “inactive” in each case.

`Cc1ccc2ccc(Cl)cc2n1`: the Potency result in assay [1] and in assay [2] was “inactive” throughout.

For `CC(CC(C#N)(c1ccccc1)C(C)C)N(C)C` (stereo not given), the Potency result in assay [1] and in assay [2] was “inactive” throughout.

For `COc1cc(OC)nc(O[C@H](C(=O)O)C(OC)(c2ccccc2)c2ccccc2)n1`, the Potency result in assay [1] and in assay [2] was “inactive” throughout.

Regarding `O=C(c1ccccc1)c1ccccc1`, the Potency entry in assay [1] and in assay [2] was “inactive” throughout.

For `OCCOCCN1CCN(C(c2ccccc2)c2ccc(Cl)cc2)CC1` (stereo not given), the Potency result in assay [1] and in assay [2] was “inactive” in each case.

`O=C(OCC1(COC(=O)c2cccnc2)CCCC(COC(=O)c2cccnc2)(COC(=O)c2cccnc2)C1O)c1cccnc1`: the Potency entry in assay [1] and in assay [2] was “inactive” each time.

For `O=C(O)CCCC[C@@H]1SC[C@@H]2NC(=O)N[C@@H]21`, the Potency entry in assay [1] and in assay [2] was “inactive” in each case.

Consider `Nc1ccc(C(=O)OCC(O)CO)cc1` (stereo not given), for which the Potency entry in assay [1] and in assay [2] was “inactive” throughout.

`Cc1oc(=O)oc1COC(=O)[C@@H]1N2C(=O)[C@@H](NC(=O)[C@H](N)c3ccccc3)[C@H]2SC1(C)C`: the Potency result in assay [1] and in assay [2] was “inactive” throughout.

Consider `CC(=O)N(c1onc(C)c1C)S(=O)(=O)c1ccc(N)cc1`, for which the Potency entry in assay [1] and in assay [2] was “inactive” in each case.

Consider `C1N2CN3CN1CN(C2)C3`, for which the Potency entry in assay [1] and in assay [2] was “inactive” each time.

Turning to `Cc1ncc([N+](=O)[O-])n1C`, the Potency entry in assay [1] and in assay [2] was “inactive” each time.

For `C/C(=N/NC(=O)c1ccncc1)C(=O)O`, the Potency entry in assay [1] and in assay [2] was “inactive” in each case.

For `CC1(C)OC(=O)Nc2ccc(Br)cc21`, the Potency result in assay [1] and in assay [2] was “inactive” each time.

`Oc1ccc(CCNCCCCCCNCCc2ccccc2)cc1O`: the Potency entry in assay [1] and in assay [2] was “inactive” in each case.

For `CC(=O)OC[C@H]1O[C@@H](OC(C)=O)[C@H](OC(C)=O)[C@@H]1OC(C)=O`, the Potency result in assay [1] and in assay [2] was “inactive” throughout.

Consider `CCN(CC)CC(=O)Nc1c(C)cccc1C(=O)OC`, for which the Potency result in assay [1] and in assay [2] was “inactive” throughout.

Regarding `CC(COc1ccccc1)NN` (stereo not given), the Potency entry in assay [1] and in assay [2] was “inactive” each time.

Turning to `CC(=O)/C=C/C=C1/C2CCC(C2)C1(C)C` (stereo not given), the Potency result in assay [1] and in assay [2] was “inactive” each time.

Regarding `Cc1coc2ccccc2c1=O`, the Potency result in assay [1] and in assay [2] was “inactive” in each case.

As to `COc1ccc2c(c1)CCCC2=O`, the Potency result in assay [1] and in assay [2] was “inactive” in each case.

As for `OCCCc1ccccc1`, the Potency result in assay [1] and in assay [2] was “inactive” each time.

Turning to `NCC(=O)O`, the Potency entry in assay [1] and in assay [2] was “inactive” in each case.

As to `CN1C(=O)c2ccccc2C1=O`, the Potency result in assay [1] and in assay [2] was “inactive” each time.

For `CCOC(=O)C(=O)CCCCCCl`, the Potency entry in assay [1] and in assay [2] was “inactive” in each case.

Turning to `CCCCCCn1c(=O)c2c(ncn2C)n(C)c1=O`, the Potency entry in assay [1] and in assay [2] was “inactive” each time.

Turning to `CCCCC(O)/C=C(C)/C=C/C=C/C(=O)N1CCCC1=O` (stereo not given), the Potency result in assay [1] and in assay [2] was “inactive” each time.

In the case of `CCCCCC(=O)O[C@]1(C(C)=O)CC[C@H]2[C@@H]3CCC4=CC(=O)CC[C@]4(C)[C@H]3CC[C@@]21C`, the Potency entry in assay [1] and in assay [2] was “inactive” each time.

In the case of `CN1Cc2cc(C(=O)N3CCC(C4CCNCC4)CC3)ccc2N[C@@H](CC(=O)O)C1=O`, the Potency result in assay [1] and in assay [2] was “inactive” throughout.

Turning to `Cc1[nH]cnc1-c1ccc(Cl)cc1`, the Potency result in assay [1] and in assay [2] was “inactive” each time.

Turning to `CC(=O)Nc1ccc(S(=O)(=O)Nc2cc(C)on2)cc1`, the Potency result in assay [1] and in assay [2] was “inactive” throughout.

Take `O=c1[nH]c2ccccc2c(=O)n1CCCl`: the Potency entry in assay [1] and in assay [2] was “inactive” throughout.

In the case of `CN1CCCN=C1/C=C/c1cccs1`, the Potency result in assay [1] and in assay [2] was “inactive” in each case.

With `CC(C)C[C@H](NC(=O)CNC(=O)[C@H](Cc1ccc(O)cc1)NC(=O)[C@H](CO)NC(=O)[C@H](Cc1c[nH]c2ccccc12)NC(=O)[C@H](Cc1cnc[nH]1)NC(=O)[C@@H]1CCC(=O)N1)C(=O)N[C@@H](CCCN=C(N)N)C(=O)N1CCC[C@H]1C(=O)NCC(N)=O` (stereo in doubt), the Potency entry in assay [1] and in assay [2] was “inactive” each time.

Consider `O=C(O)CCC(=O)OC[C@@H](NC(=O)C(Cl)Cl)[C@H](O)c1ccc([N+](=O)[O-])cc1`, for which the Potency entry in assay [1] and in assay [2] was “inactive” each time.

With `O=C1NC(c2ccccc2)(c2ccccc2)C(=O)N1COP(=O)(O)O`, the Potency result in assay [1] and in assay [2] was “inactive” each time.
